{"source": "the supplement of paper PMC10681739", "data": [{"biological_target": "T1, ETS1 (UniProt P14921)", "T1 sequence": "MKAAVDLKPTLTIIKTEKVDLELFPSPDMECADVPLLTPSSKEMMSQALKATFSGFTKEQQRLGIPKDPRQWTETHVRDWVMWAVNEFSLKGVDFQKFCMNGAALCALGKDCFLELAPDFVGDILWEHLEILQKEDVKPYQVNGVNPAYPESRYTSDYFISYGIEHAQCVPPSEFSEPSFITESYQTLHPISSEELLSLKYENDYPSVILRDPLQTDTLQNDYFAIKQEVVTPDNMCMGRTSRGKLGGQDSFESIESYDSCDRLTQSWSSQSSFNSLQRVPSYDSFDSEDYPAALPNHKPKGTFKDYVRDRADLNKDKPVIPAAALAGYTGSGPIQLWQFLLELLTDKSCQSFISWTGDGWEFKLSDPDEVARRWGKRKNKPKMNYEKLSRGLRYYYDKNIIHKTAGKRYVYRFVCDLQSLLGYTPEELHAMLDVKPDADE", "assay": "ETS1 binding intensity (PBM fluorescence) in presence of RUNX1, normalised to ETS1-only experiment (arbitrary fluorescence units); higher = stronger binding", "conditions": "ETS1 concentration 1 nM; RUNX1 concentration 25 nM", "procedure": "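Cooperative genomic-context PBM: 36-bp genomic probes with neighbouring ETS1 and RUNX1 sites, double-stranded on Agilent 4x180k arrays. Full-length recombinant human ETS1 (1 nM) was incubated alone or with RUNX1 (25 nM) and detected with anti-ETS1 antibody plus Alexa488 secondary. Value is the median fluorescence intensity over 4 replicate spots; the ETS1+RUNX1 data were normalised to the ETS1-only data using probes without RUNX1 sites. The 36-bp variable region sits on the array probe with constant linker/primer flanks that are not printed.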", "values": [{"sequence": "CAAACAGGTTCCGGCCGGACTACAGCGCCCACAATG", "ETS1 binding intensity": 460}, {"sequence": "CGATTCCGGAGACAGGCCCCACCGTGCGGTAAACTG", "ETS1 binding intensity": 810}, {"sequence": "CTAGCAGGAAACAGACAGACCCAGCCACAGAATCTC", "ETS1 binding intensity": 519}, {"sequence": "CCTCGGTTCGGAAACGGCGAAAGCAAACCGCAAGGA", "ETS1 binding intensity": 3890}, {"sequence": "TTTCCTCGGATTCCCGGATGTGGGTGAGTTCATTTG", "ETS1 binding intensity": 9630}, {"sequence": "GCCACCTCTTCCTGTGTTGCAAACCACAGGTCCACC", "ETS1 binding intensity": 1320}, {"sequence": "GCCGCCTCTTCCTGTGTTGCAAACCACAGGTCCACC", "ETS1 binding intensity": 2340}, {"sequence": "ATGCGAGTCTGCTTCCTGCCACAAATCACAATTTGA", "ETS1 binding intensity": 686}, {"sequence": "AACATTACGGAAGTTTCTCTACCCATGCGGTGTCTC", "ETS1 binding intensity": 683}, {"sequence": "CGGCTGGCAGGAAGTGGCCACTTGAACCGCAGATGC", "ETS1 binding intensity": 23300}, {"sequence": "GTGCAGGCAATGAGGATGTTGTGGGGGAGACAGGGA", "ETS1 binding intensity": 732}, {"sequence": "TACATAGGCGGAAGTGGCCTGCGGGCGCCGGAGTTG", "ETS1 binding intensity": 9480}, {"sequence": "AGGAGAACTTCCGCCCTTACTATATTACCGCCGGTA", "ETS1 binding intensity": 1090}, {"sequence": "GTTCTCAGCTTCCTGTTCACAGAGAAACCTCAGACA", "ETS1 binding intensity": 1560}, {"sequence": "CTCCGCCTTTCACTTCCTAGTAACCGCCCTCCCTTG", "ETS1 binding intensity": 647}, {"sequence": "TGAGTCACATCCTGCAGGGCTGCGGTATCCTGGCTT", "ETS1 binding intensity": 1680}, {"sequence": "CTGTGCGAGGCAGGATGTGGTCTCCCGCCACCAGGG", "ETS1 binding intensity": 13800}, {"sequence": "TGCGCCAGCCTTCCTGTCGTGGTCACCGGTGGCAGC", "ETS1 binding intensity": 400}, {"sequence": "AAGAGGAAGTCCCAAATTGCTTTTTAACCACCAACA", "ETS1 binding intensity": 874}, {"sequence": "TGGGGCTCTTCCTGCTTATGTGACCACAGCACCTTG", "ETS1 binding intensity": 679}, {"sequence": "AGCTTGCCGGAAGCTGGTTGTTCGCTGCGGCGACCA", "ETS1 binding intensity": 4380}, {"sequence": "TCTCTTCTCCCCATCCGCCCGAGACCACAGCCACTC", "ETS1 binding intensity": 507}, {"sequence": "GGCTCGGCAAACATCCGGCTCCGCGGTGGAACGGGA", "ETS1 binding intensity": 1910}, {"sequence": "CCAGCCGGAAGCCCCGCCCCCTAGAGGCACCGCGGA", "ETS1 binding intensity": 962}, {"sequence": "CCCGCCGGAAGGACGCGTCTGCGTCTCTGCGGCGAG", "ETS1 binding intensity": 1010}, {"sequence": "GCTCTTCACTTCCTGTGGCTCCCGCAGCGGCCGCCG", "ETS1 binding intensity": 1560}, {"sequence": "AAGGCAAACAGGAAATCATAACCACAAACCAGGAAC", "ETS1 binding intensity": 25500}, {"sequence": "GGCTCGGTGCTGCTTCCTGTGTGGTCAGGATCACAG", "ETS1 binding intensity": 4270}, {"sequence": "AGATGAGGAAGTTGGGGTTTAGAGTGGTTAAACTGT", "ETS1 binding intensity": 655}, {"sequence": "AGCCGCCACTTCCTGTCTCTGCGGGTGCATGCTCTT", "ETS1 binding intensity": 5990}, {"sequence": "CCCAATTTCCTTTGCTCTGCTGTCTGCCAACCGCAA", "ETS1 binding intensity": 491}, {"sequence": "GTGGTCTCTGCCACTTCCTGTGGTGTAAACAGTCTC", "ETS1 binding intensity": 3730}, {"sequence": "CTGTTCTCATCCGCCCGCTCTGAGTCACCCACACCT", "ETS1 binding intensity": 441}, {"sequence": "TCTCTTCCTGTGATGGAAATACATTGAGGTTTGCGA", "ETS1 binding intensity": 743}, {"sequence": "ATCACTTGTTTCCGCCAGCAAACCACAGGTCCCCAG", "ETS1 binding intensity": 811}, {"sequence": "TTACGACACTTCCGGCGACGCCCCGCAGCCTTCACC", "ETS1 binding intensity": 2740}, {"sequence": "GTTGTCTTGCCCAAAGGAAGTGGTTACTAGACCAGA", "ETS1 binding intensity": 4870}, {"sequence": "GGACAAAACATCATAGGAAGTGGGTTTTGGGGTGAG", "ETS1 binding intensity": 2950}, {"sequence": "CCCGGGGGCAGGAAATGTCGCCTTACCCACAGCCTT", "ETS1 binding intensity": 5930}, {"sequence": "AGAGCAACAGGATGCAAATAACCACAAGCAAGAATA", "ETS1 binding intensity": 4180}]}]}
